Results filed as inconclusive are left out. A call without a number means that no potency is given here. Calls of active or inactive are those of the source. Calls come from the whole dose curve; as a rule, active = well fitted curve in the direction sought with a large enough effect; inconclusive = small, poorly fitted or top-dose-only effect, or another doubt; inactive = no such curve, though single readings can be large; an effect the other way counts as inactive or inconclusive.
Experiment: MultiTox-Fluor Cytotoxicity Assay - LYMP1-002 - Live Cells (AID 955);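 note: cells exposed to compound for 16 hours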
Settings: LYMP1-002 lymphoblastoid live-cell protease fluorescence viability; series mostly up to 46.1 µM
How it was run: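 LYMP1-002 lymphoblastoid cells; 2500 cells/well; 16 hr compound exposure, 37 C; MultiTox-Fluor reagent 60 min RT; live-cell fluorescence Ex/Em=405/510; qHTS concentration-response, Hill-equation AC50; tetraoctylammonium bromide positive control.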

Compound | outcome
Brc1ccccc1 | inactive
CCOP(=S)(OCC)SCSC(C)(C)C | inactive
C=C(C)C#N | inactive
CCSC(=O)Cl | inactive
Cc1cccc([N+](=O)[O-])c1 | inactive
Nc1c(Cl)c(Cl)nc(C(=O)O)c1Cl | inactive
CC(C)(C)OOC(C)(C)C | inactive
C=C(C)C(=O)OCC1CO1 (stereo not drawn) | inactive
Cc1ccc([N+](=O)[O-])cc1C | inactive
O=[N+]([O-])c1ccc(Cl)c(Cl)c1 | inactive
C=CC(=C)C | inactive
Cc1ccc2ccccc2c1 | inactive
Nc1ccccc1Cl | inactive
Clc1ccc2ccccc2c1 | inactive
Clc1nc(Cl)nc(Nc2ccccc2Cl)n1 | inactive
OCC1CO1 (stereo not drawn) | inactive
C=CCOC(=O)c1ccccc1N | inactive
C=CC(N)=O | inactive
CC(C)(c1ccccc1)c1ccc(O)cc1 | inactive
CCN(CC)c1ccccc1 | inactive

Compound | outcome
S=C=Nc1cccc2ccccc12 | inactive
N#CCCCl | inactive
O=NN(CCO)CCO | inactive
Cc1ccccc1N | inactive
C=CCOC(C)=O | inactive
CCCC(=O)Cl | inactive
NC(=S)Nc1ccccc1 | inactive
O=C(Cl)/C=C/C(=O)Cl | inactive
C=C(Cl)Cl | inactive
ClCBr | inactive
COc1ccc(C=O)cc1OC | inactive
C=CC(=O)OCC | inactive
c1nc[nH]n1 | inactive
c1ccc2c(c1)CCCC2 | inactive
CCCSC(=O)Cl | inactive
Clc1cccc(C(Cl)(Cl)Cl)n1 | inactive
O=NN(c1ccccc1)c1ccccc1 | inactive
C1CCC2CCCCC2C1 (stereo not drawn) | inactive
CC(O)CCl (stereo not drawn) | inactive

Experiment: MultiTox-Fluor Cytotoxicity Assay - LYMP1-002 - Dead Cells (AID 960);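 note: cells exposed to compound for 16 h at 37 °C; nearly all actives have a fitted effect of over 60% in size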
Settings: LYMP1-002 lymphoblastoid cells, dead-cell protease fluorescence; series mostly up to 46.1 µM
How it was run: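 Readout: fluorescence at 485/520 from cell-impermeant bis-AAF-R110 cleaved by proteases leaking from damaged cells. LYMP1-002 lymphoblastoid line, 16 hr compound treatment at 37 C, concentration-response in qHTS format; Hill-equation AC50 values.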

Compound | Potency
Brc1ccccc1 | inactive
CCOP(=S)(OCC)SCSC(C)(C)C | inactive
C=C(C)C#N | inactive
CCSC(=O)Cl | inactive
Cc1cccc([N+](=O)[O-])c1 | inactive
Nc1c(Cl)c(Cl)nc(C(=O)O)c1Cl | inactive
CC(C)(C)OOC(C)(C)C | inactive
C=C(C)C(=O)OCC1CO1 (stereo not drawn) | inactive
Cc1ccc([N+](=O)[O-])cc1C | inactive
O=[N+]([O-])c1ccc(Cl)c(Cl)c1 | inactive
Cc1ccc2ccccc2c1 | inactive
Nc1ccccc1Cl | inactive
Clc1ccc2ccccc2c1 | inactive
[O-][Br+2]([O-])O | inactive
Clc1nc(Cl)nc(Nc2ccccc2Cl)n1 | inactive
OCC1CO1 (stereo not drawn) | inactive
C=CCOC(=O)c1ccccc1N | inactive
C=CC(N)=O | inactive
CC(C)(c1ccccc1)c1ccc(O)cc1 | inactive

Compound | Potency
CCN(CC)c1ccccc1 | inactive
S=C=Nc1cccc2ccccc12 | inactive
N#CCCCl | inactive
O=NN(CCO)CCO | inactive
Cc1ccccc1N | inactive
C=CCOC(C)=O | inactive
CCCC(=O)Cl | inactive
NC(=S)Nc1ccccc1 | inactive
O=C(Cl)/C=C/C(=O)Cl | inactive
C=C(Cl)Cl | inactive
ClCBr | inactive
COc1ccc(C=O)cc1OC | inactive
C=CC(=O)OCC | inactive
c1nc[nH]n1 | inactive
c1ccc2c(c1)CCCC2 | inactive
CCCSC(=O)Cl | inactive
O=NN(c1ccccc1)c1ccccc1 | inactive
C1CCC2CCCCC2C1 (stereo not drawn) | inactive
CC(O)CCl (stereo not drawn) | inactive

Experiment: MultiTox-Fluor Cytotoxicity Assay - LYMP1-003 - Dead Cells (AID 961);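 note: cells exposed to compound for 16 h at 37 °C; nearly all actives have a fitted effect of over 70% in size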
Settings: LYMP1-003 lymphoblastoid cells, dead-cell protease fluorescence; series mostly up to 92.2 µM
How it was run: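 LYMP1-003 lymphoblastoid, 2500 cells/well, 5 hr settle then 16 hr cpd at 37 C; MultiTox-Fluor reagent 60 min RT; Ex/Em 485/520 dead-cell signal; norm. DMSO = 0%, 15 uM tetraoctylammonium bromide = 100%; Hill AC50.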

Compound | Potency
Brc1ccccc1 | inactive

Source: PubChem BioAssay (NCATS)
